Each structure is given as a SMILES string. Potency and affinity values are given separately. The source made the active and inactive calls.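 Rule for the calls: active = cell killing, meaning signal decrease, with fitted half-maximal dose at or below ten times the top valid tested dose; inconclusive = poor fit, or flat curve with 30 to 70% signal loss; inactive = the rest.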

The experiment can be described thus: HeLa cell cytotoxicity, dose response, cytotoxicity control for MITF activator project, CellTiter-Glo luminescence, cherry-pick samples (AID 540259). The following applies: HeLa viability, CellTiter-Glo ATP luminescence, 24 h; series mostly up to 35 µM. Background: Cellular ATP, detected with luciferase, serves as a proxy for viable cell number.
On to `CCN(CC)C(=O)CCc1nnc(Cc2cccc(C(F)(F)F)c2)o1`, for which the compound was classed as inactive. In the case of `COc1ccc(-c2noc(-c3cccc(OC)c3OC)n2)cc1OC` it was “inactive”; in that of `N#Cc1c(-c2ccc(Cl)cc2)ccn2nc(C3CCCCC3)nc12`, “inactive”; in that of `O=C(Nc1ccc2c(c1)OCO2)c1cc(-c2ccccc2Cl)on1`, “inactive”. The same measure for `ClCCn1cnc2c(SCc3ccccc3)ncnc21`: “inactive”; for `COc1ccccc1C(=O)NCCC(=O)NC1CCC(C)CC1` (stereo unspecified): “inactive”. The same measure for `O=C(Cc1ccccn1)c1ccc(Cl)cc1`: “inactive”. Consider `C=CCSc1nncn1/N=C/c1ccc(OC)cc1`, for which the result was inactive.

Consider `Nc1ccc(-c2nc3ncccc3o2)c(O)c1`, for which the compound was classed as inactive. Consider `c1ccc(SCc2nc(-c3ccccn3)no2)cc1`, for which the result was inactive. In the case of `COc1cc(/C=C/c2nc3ccccc3c(=O)[nH]2)ccc1OC(F)F` it was “inactive”; in that of `CN(C)S(=O)(=O)c1cccc(-c2nnc(-c3ccccc3)o2)c1`, “inactive”; in that of `Cc1ccc(-c2cn(-c3ccccc3)c(=S)[nH]2)cc1C`, “inactive”.

Turning to `CCC(=O)N1CCc2nc(-c3ccccc3)sc2C1`, the result was inactive. Turning to `CN(c1ccccc1)c1nc2ccsc2c(=O)s1`, the call was inactive.

Consider `COc1ccccc1/C=C/C=N/n1c(-c2ccccn2)n[nH]c1=S`, for which the outcome was inactive. The same measure for `Cc1ccccc1-c1nc(Cc2ccccc2)no1`: “inactive”; for `O=C(NCc1ccc2c(c1)OCO2)Nc1cccc(Cl)c1`: “inactive”. Take `CC(=O)N(c1ccccc1)c1nnc(-c2cnc(C)cn2)s1`: the compound was called inactive. The same measure for `Cc1cccc(NC(=O)c2sc3nc(N)c(C#N)cc3c2N)c1`: “inactive”; for `CCCC(=O)N/C(N)=N/c1nc2ccccc2o1`: “inactive”; for `NNC(=O)c1ccc2nc(-c3ccc(Br)cc3)cn2c1`: “inactive”. The same measure for `O=C(Nc1ccc2ccccc2c1)c1cc(F)c(F)cc1Cl`: “inactive”; for `Clc1ccc(-n2nnc(-c3ncc[nH]3)n2)cc1Cl`: “inactive”. The same measure for `COc1ccc(C(=O)Nc2cc3c4c(c2)CC(=O)N4CCC3)c(OC)c1`: “inactive”. As to `CCCc1cc(C(=O)Nc2ccc(C(=O)OC)cc2)cs1`, the compound was classed as inactive. On to `O=c1c2c(nc3cc(-c4ccc(Br)cc4)[nH]n13)CCCC2`, for which the compound was called inactive.

Take `O=C(Cc1ccccc1)Nc1nc(-c2cccs2)cs1`: the outcome was inactive. As to `NC(=O)c1cnn(-c2cc(Oc3ccccc3)ncn2)c1N`, the outcome was inactive.

For `Cc1ccc(O)c(-n2nc3ccccc3n2)c1`, the call was inactive. As to `COC(=O)c1cc(-c2ccc(OC)cc2)n[nH]1`, the outcome was inactive.

Consider `Cc1nc2c3cnn(-c4ccc(C)c(C)c4)c3ncn2n1`, for which the result was inactive. The same measure for `Cc1cc(NC(=O)Nc2ccc3c(ccn3C)c2)sn1`: “inactive”; for `Cc1ccc(C2=NN(S(C)(=O)=O)C(c3cccs3)C2)cc1` (stereo unspecified): “inactive”; for `CC(C)(C)n1ncc2c(=O)n(CC(=O)c3ccccc3)cnc21`: “inactive”. As to `Cc1cccc(OCc2nc(-c3nonc3N)no2)c1C`, the compound was classed as inactive.
